# High-throughput results from PubChem.
# Many of the other results were omitted from the sample, so hits are more common in it than they were.
# CHX counter: Cycloheximide Counterscreen for Small Molecule Inhibitors of Shiga Toxin; cell reporter, cycloheximide protein synthesis inhibition counterscreen; 12% of 300,000 active; max response, %; in the data active = max response mostly above about 13%, no sharp cut-off; inactive = mostly below about 14%; note: read at 38.3 µM for the half of the compounds with a filed dose
# Shiga inhibitor: A qHTS for Small Molecule Inhibitors of Shiga Toxin; AID 2315, 2010; inhibition, % at 38.7 µM; 9.2% of 290,000 active; Vero cells, Shiga toxin protein synthesis inhibition reporter; in the data active = inhibition mostly above about 28%, no sharp cut-off; inactive = mostly below about 43%
# Giardia FBPA inh: qHTS Assay for Inhibitors of Fructose-1,6-bisphosphate Aldolase from Giardia Lamblia; AID 2451, 2010; A8B2U2; 0.71% of 290,000 active; purified Giardia FBPA; Potency, µM (top dose mostly 59.6 µM), usual class: inhibitors; note: nearly all actives have a fitted effect of over 55% in size
#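 Giardia FBPA (40 nM reagent) was preincubated 10 min at RT with compound (up to 57.5 uM final), then substrate plus GAPDH/TPI/NAD/arsenate coupling system with diaphorase/resazurin was added; resorufin fluorescence (525/598 nm) was read after 20 min.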
# LmPK inhibitor: qHTS Assay for Inhibitors of Leishmania Mexicana Pyruvate Kinase (LmPK) | Q27686 | purified LmPK, Kinase-Glo ATP luminescence, 1 h | Potency, µM (top dose mostly 57.5 µM), actives largely listed as inhibitors | 0.37% of 290,000 active | AID 1721, 2009
# Target sequence (Q27686 whole entry, looked up): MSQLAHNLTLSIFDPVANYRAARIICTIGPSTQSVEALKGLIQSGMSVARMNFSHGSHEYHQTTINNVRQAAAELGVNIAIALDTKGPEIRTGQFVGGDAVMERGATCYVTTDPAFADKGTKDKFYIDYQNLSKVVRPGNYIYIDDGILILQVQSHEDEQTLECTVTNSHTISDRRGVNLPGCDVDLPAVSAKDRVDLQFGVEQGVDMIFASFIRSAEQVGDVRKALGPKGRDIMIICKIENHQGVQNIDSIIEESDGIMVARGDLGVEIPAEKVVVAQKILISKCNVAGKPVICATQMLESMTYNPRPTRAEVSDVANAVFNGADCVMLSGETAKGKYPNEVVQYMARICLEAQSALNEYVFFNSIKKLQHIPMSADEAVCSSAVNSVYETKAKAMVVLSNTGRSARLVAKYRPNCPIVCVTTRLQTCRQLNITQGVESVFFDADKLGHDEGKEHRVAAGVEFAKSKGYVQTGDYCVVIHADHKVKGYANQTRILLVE
#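 Purified LmPK (0.1 nM) converted ADP (0.1 mM) to ATP with PEP (0.5 mM) in imidazole buffer pH 7.2 with KCl and MgCl2, 1 h at room temperature. ATP was read by Kinase-Glo luminescence; data normalized to uninhibited and no-enzyme controls.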
# TbPYK inhibitor: qHTS of Trypanosoma Brucei Inhibitors; 0.12% of 410,000 active; TbPYK enzyme, Kinase-Glo Plus ATP luminescence, 45 min; AID 624173, 2012; Potency, µM (top dose mostly 76.8 µM), most hits filed as inhibitors; pyruvate kinase (Trypanosoma brucei), Q57TT1; note: nearly all actives have a fitted effect of over 50% in size
#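 Assay buffer: 50 mM TEA pH 7.2, 100 mM KCl, 10 mM MgCl2, 0.05% BSA, 0.01% Tween-20. Pyruvate kinase from T. brucei plus substrate met compound, then ADP (130 uM final). Luminescence was read post 45 min RT.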
# RE007 growth inh: qHTS Assay for Inhibitors of the HIV-1 protein Vpr; Potency, µM (doses to about 92.2 µM), usual class: inhibitors; AID 651644, 2012; S. pombe RE007 Vpr strain, BacTiter-Glo ATP luminescence, 24 h; 0.21% of 360,000 active; active = well fitted falling curve with a large enough effect; inconclusive = small, poorly fitted or top-dose-only effect; inactive = no such curve, though single readings can be large or run the other way; note: nearly all actives have a fitted effect of over 50% in size
#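 Fission yeast RE007 carrying one integrated HIV-1 vpr copy, seeded at OD 0.01 in PMG+AL medium with 23 nL pinned compound. Grown 24 h at 30 degrees; viability read by BacTiter-Glo luminescence after 5 min.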
# A number is an active result; . = inactive; ? = inconclusive; / = no result shown; + = active, no number; [ ] = dose if it differs, or a comment. Unless noted, calls come from the whole dose curve; as a rule, active = well fitted curve in the direction sought with a large enough effect; inconclusive = small, poorly fitted or top-dose-only effect, or another doubt; inactive = no such curve, though single readings can be large; an effect the other way counts as inactive or inconclusive.
SMILES,CHX counter,Shiga inhibitor,Giardia FBPA inh,LmPK inhibitor,TbPYK inhibitor,RE007 growth inh
O=S1(=O)N[C@H](Cc2ccccc2)COc2cc(N3CC[C@H](O)C3)ccc21,/,/,/,/,.,.
CC1CC(C)CN(C(=O)CSc2nnc(-c3ccco3)o2)C1 (configuration not stated),13,.,.,.,.,.
CNc1oc(-c2ccc(Cl)cc2)nc1C#N,36.7,177.7,.,.,.,.
CC(C)N1C(=O)CN(C2CCCCCC2)C(=O)C1c1ccccc1F (configuration not stated),60,187,.,.,.,.
Oc1ccc(-c2nnc(SCC3CCCCC3)o2)cc1,22.1,82.2,.,.,.,.
O=C(NCCc1ccccc1)c1ccccc1[N+](=O)[O-],22.5,43.8,.,.,.,.
CCOc1ccc2c(c1)C(=NNC(=O)c1ccccn1)c1cc(OCC)ccc1-2,/,/,/,/,.,.
COc1ccc(Cl)cc1NC(=O)CSc1nccn1Cc1ccco1,/,/,/,/,.,/
Cc1ccc(N2CC(c3nnc(NC(=O)c4ccco4)s3)CC2=O)cc1Cl (configuration not stated),/,/,/,/,.,/
COc1ccc(/C=C/C(=O)OCC(=O)Nc2cc(S(=O)(=O)N(C)C)ccc2Cl)cc1,12.8,58.4,.,.,.,.
Oc1oc(-c2ccccc2)nc1C=Nc1ccccc1,46,115,.,.,.,.
COc1ccc2c(Cl)c(C(=O)NCC3CCCO3)sc2c1Cl (configuration not stated),20,.,.,.,/,/
O=C(Nc1ccc(N2CCN(C(=O)c3ccco3)CC2)c(Cl)c1)c1cccs1,22,29,.,.,.,.
Cc1ccc2c(c1)c1ncnc(N3CCN(c4ccccc4)CC3)c1n2C,.,.,.,.,.,.
Cc1ccc(NC(=O)NCCCN2CCCC2=O)cc1Cl,31,74,.,.,.,.
Cc1cccc(NC(=S)N2CCCCCC2)c1,8.0,.,.,.,.,.
O=C(NC(=S)N1CCN(c2ccc(F)cc2)CC1)c1ccccc1,/,/,/,/,.,.
N#Cc1c(Cl)nsc1NN,29.5,69.9,.,?,.,?
CCCN1CCc2c(sc3nc(SCC)n(-c4ccc(OC)cc4)c(=O)c23)C1,.,.,.,.,.,.
O=C(CN1CCN(S(=O)(=O)c2ccc(Br)cc2)CC1)Nc1ccccc1F,.,.,.,.,.,.
CCOc1ccc(N(C(=O)c2cc3ccccc3oc2=O)C2C=CS(=O)(=O)C2)cc1 (configuration not stated),28,78,.,.,.,.
O=C(NCCSCc1c(F)cccc1Cl)Nc1ccccc1,32,75,.,.,.,.
Cc1cc(C)n(CCOC(=O)c2sc3ccccc3c2Cl)n1,18.4,.,.,.,.,.
O=C(NCc1ccc2c(c1)OCO2)Nc1ccc(Cl)cc1,25,.,.,.,.,.
O=C(c1ccccc1)n1ccc2ccccc21,31,137,.,.,.,.
SMILES,CHX counter,Shiga inhibitor,Giardia FBPA inh,LmPK inhibitor,TbPYK inhibitor,RE007 growth inh
O=C(O)c1ccc(-c2ccccc2C(F)(F)F)s1,.,.,.,/,/,/
O=C(Cn1cc(Cl)c([N+](=O)[O-])n1)NCCC1=CCCCC1,15,.,.,.,.,.
O=C(Nc1ccccc1)Nc1ccc2ncoc2c1,42,64,.,.,.,.
CSc1ccc(C(O)c2ncc(-c3ccccc3F)[nH]2)cc1 (configuration not stated),/,/,/,/,.,.
CC(=O)c1sc(NCc2ccccc2)nc1C,31,.,.,.,.,.
O=C(NCc1cccs1)C1CC(c2ccccc2O)=NO1 (configuration not stated),26.5,51.2,.,.,.,.
CC1(C)CC(=O)c2ccc(OCc3ccc([N+](=O)[O-])cc3)cc2O1,40.4,84.5,.,.,.,.
CCN(CC)S(=O)(=O)c1cc(C(=O)OCC(=O)Nc2ccc(-c3nc4ccc(C)cc4s3)cc2)ccc1F,63,92,.,.,.,.
COc1ccc(C(CNC(=O)CN2C(=O)NC3(CCCC3)C2=O)N(C)C)cc1 (configuration not stated),25,.,/,.,.,.
CCSc1nc2c([nH]c3ccccc32)c(=O)n1-c1ccc(OC)cc1,/,/,/,/,.,/
COc1ccc(NC(=O)Cn2c(=O)n(-c3ccc(OC)cc3)c(=O)c3sc4ccccc4c32)cc1,/,/,/,/,.,/
CCN(C(=O)CCS(=O)(=O)c1ccc2c(c1)CCN2C(C)=O)c1cccc(C(F)(F)F)c1,/,/,/,/,.,/
O=C(N/N=C/c1ccc([N+](=O)[O-])cc1)c1cc(C2CC2)[nH]n1,.,.,/,.,.,.
Cc1sc(NC(=O)CN(C(=O)c2ccccc2F)C2CCCC2)c(C(N)=O)c1C,.,.,.,.,.,.
CC(C)CC(=O)Nc1nc2c(s1)CC(C(C)(C)C)CC2 (configuration not stated),/,/,/,/,.,/
COc1cccc(NCc2cccn2-c2nnc(N3CCC(C)CC3)s2)c1,/,/,/,/,.,/
CN1CCN(c2ccc3ccccc3n2)CC1,/,/,.,/,/,/
O=C(c1ccc(Cl)c(S(=O)(=O)NCc2ccco2)c1)N1CCN(c2ccccc2F)CC1,.,.,.,.,.,.
CSc1ccccc1C(=O)N(C)C(c1ccccc1)c1ccccc1,.,.,.,.,.,.
COc1ccc(C2CC(c3ccc(OC)c(OC)c3)=NN2S(C)(=O)=O)cc1 (configuration not stated),63,88,.,.,.,.
Cc1ccc(-n2ncc3c(N4CCC(C)CC4)ncnc32)cc1C,/,/,/,/,.,/
COc1ccc(CN2C(=O)N(c3cccc(C)c3)C(=O)C2CC(=O)Nc2ccc(F)cc2)cc1OC (configuration not stated),/,/,/,/,.,/
Cc1ccc(-n2nc(C(=O)N3CCN(c4ccccc4F)CC3)c(=O)n(C)c2=O)cc1,/,/,/,/,.,/
COc1cc(/C=C2/NC(=O)N(c3cccc(Cl)c3)C2=O)ccc1O,.,23,.,.,.,.
O=C(COC(=O)C1CC1)Nc1ccc2c(c1)OCO2,35.6,.,.,.,.,.
SMILES,CHX counter,Shiga inhibitor,Giardia FBPA inh,LmPK inhibitor,TbPYK inhibitor,RE007 growth inh
O=C(COC(=O)CNC(=O)c1cccc(OC(F)F)c1)NNC(=O)c1ccccc1,/,/,/,/,.,.
N=c1oc2cc(O)ccc2cc1C(=O)Nc1ccc(Br)cc1,29.5,41.0,.,.,.,.
CC1CCC(NC(=O)CSc2nnc(-c3cccnc3)o2)CC1 (configuration not stated),/,/,/,/,.,.
Oc1cccc(Nc2ncnc3c2oc2ccccc23)c1,50,93,.,.,.,.
Cn1ccc(NC(=O)c2ccc(Cl)cc2)n1,/,/,/,/,.,.
CC(c1ccncn1)N(C)C(=O)c1ccc2oc(Cc3ccccc3)nc2c1 (configuration not stated),34,50,/,.,.,.
COc1ccc(S(=O)(=O)n2nc(OC(=O)c3ccc(C)cc3)cc2N)cc1,27,.,.,.,.,.
